# Reference: PubChem BioAssay (NCI)
# Compounds without any hit were thinned out: in the full panel of roughly 79,000, 15% have a hit. Values without a mark were called inactive. Active and inactive are the calls of the source. No stated cut-off is given here; in the data, active means growth inhibition above about 70%; inactive means the rest. Where a SMILES comes first, the peptide text is derived from it. The star is where a group is joined. Boc = CC(C)(C)OC(=O)*
# Tests used:
# [1] = NCI Yeast Anticancer Drug Screen. Data for the rad50 strain (AID 155);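 further: 0% = growth of vehicle-only cultures of the same strain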; conditions: S. cerevisiae rad50 strain growth inhibition; at 50.0 µM; hits give high values
# How it was run: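 Readout: growth inhibition relative to vehicle-treated cultures. Compound exposure was carried out in a genetically defined yeast strain deficient in DNA damage repair.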
# [2] = NCI Yeast Anticancer Drug Screen. Data for the mec2-1 strain (AID 157); conditions: S. cerevisiae mec2-1 strain, at 50.0 µM, hits give high values
# How it was run: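 Using mec2-1 yeast: add compound, measure growth, express inhibition versus vehicle-treated cultures.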
# [3] = NCI Yeast Anticancer Drug Screen. Data for the sgs1 mgt1 strain (AID 161);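 further: 0% = growth of cultures given vehicle only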; conditions: S. cerevisiae sgs1 mgt1 strain, at 50.0 µM, hits give high values
# How it was run: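 Compounds are added to genetically altered yeast, and growth is compared with cultures given vehicle alone to give percent inhibition.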
# [4] = NCI Yeast Anticancer Drug Screen. Data for the cln2 rad14 strain (AID 165);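 further: 0% = growth equal to vehicle treated cultures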; conditions: S. cerevisiae cln2 rad14 strain, at 50.0 µM, hits give high values
# How it was run: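 Yeast strain cln2 rad14, bearing defects in cell cycle control and DNA repair, serves as the test system; values reflect growth inhibition compared with vehicle.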
# [5] = NCI Yeast Anticancer Drug Screen. Data for the bub3 strain (AID 167); conditions: S. cerevisiae bub3 mutant strain, at 50.0 µM, hits give high values
# How it was run: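 Readout: yeast growth inhibition, expressed relative to vehicle-only wells. The test organism is a mutant strain from a panel with lesions in DNA repair or checkpoint genes.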
# [6] = NCI Yeast Anticancer Drug Screen. Data for the mlh1 rad18 strain (AID 175); conditions: S. cerevisiae mlh1 rad18 strain growth inhibition; at 50.0 µM; hits give high values
# How it was run: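 Steps: expose repair-defective yeast to compound; measure growth; express inhibition against vehicle-treated controls.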
SMILES,growth inhibition [1],growth inhibition [2],growth inhibition [3],growth inhibition [4],growth inhibition [5],growth inhibition [6]
CC1(O)CCC(O)CC1CC[N+](C)(C)[O-] (stereo not drawn),7.35%,1.3%,8.8%,4.75%,3.3%,5.55%
O=C(Nc1ccc(Cl)c(C(F)(F)F)c1)C(=O)c1c(O)c2ccccc2oc1=O,9.85%,4.7%,-11.7%,-38.5%,-19.1%,5.3%
O=C(O)C1CCN(C(=O)Cc2ccccc2)CC1,-12.5%,-1.95%,-2.15%,-5.6%,0.05%,-14.7%
N#Cc1c(NC(=S)NC(=O)c2ccccc2)nc2c(c1-c1ccccc1)CCCC2,28%,17.9%,30.1%,1.05%,17.4%,21.6%
NNC(=O)C(=O)O,14.4%,-2.95%,20.2%,-15%,15.3%,14.8%
CCCCn1cnc2ccc(N)cc2c1=O,-1.7%,1.85%,15.3%,-1.7%,16.2%,2%
Nc1ccc(CCCCOc2ccccc2)cc1,98.6% (active),99% (active),98.5% (active),98.5% (active),99% (active),98.4% (active)
Cc1ccc(C(=O)/C=C\C=C\c2ccccc2)cc1,16.6%,27.7%,41.6%,-3.7%,50.6%,19.8%
Brc1cc(Br)c2c(c1)CN(C1CCCCC1)CO2 (tested in a mixture with another compound),-0.15%,3.85%,-0.4%,-18.9%,-1.6%,-7.45%
CC1(C)OC[C@@H](O)[C@H](Br)CO1,-14.7%,-36%,-20.9%,-3.95%,-32.9%,-28.1%
O=C(Nc1ccccc1)c1ccccc1C(O)(c1ccccc1)c1ccc(Cl)cc1 (stereo not drawn),84.7% (active),14%,77% (active),11.1%,52%,56.3%
OC1CCCNC1 (stereo not drawn),16.9%,-4.5%,21.1%,18.1%,14.5%,30.2%
CN(C)CSCCO,-2.8%,-1.5%,-5.7%,-14.8%,-5.1%,0.45%
N#C/C=C/c1ccc(Cl)cc1,-3.45%,-3%,7.2%,20.6%,-2%,-7.05%
CC(=O)Nc1cc2ccccc2oc1=O,-5.5%,-25.1%,-4.65%,2.25%,-11.8%,0.75%
CC1OCOC(CO)C(O)C1O (stereo not drawn),-18.5%,1.55%,17.5%,-32%,-3%,-5.8%
O=C(NC[N+]12CCO[B-]1(c1ccccc1)OCC2)c1ccccc1O (stereo not drawn),25.9%,-8.4%,4.7%,13.3%,-0.75%,10.5%
Cc1ccc(N=Nc2c(O)c(C(=O)O)cc3ccccc23)c(S(=O)(=O)O)c1,12.3%,-8.35%,-7.5%,-45.2%,5.9%,26.4%
COc1cc(C(=O)Oc2c(C(C)=O)sc3c2c(=O)n(-c2ccccc2)c(=S)n3-c2ccccc2)cc(OC)c1OC,19.7%,-5.8%,8.45%,-13.7%,17.9%,22.5%

SMILES,growth inhibition [1],growth inhibition [2],growth inhibition [3],growth inhibition [4],growth inhibition [5],growth inhibition [6]
CCOc1c(N=Nc2ccc(Cl)cc2Cl)c(C)nn1C(N)=S,-16.2%,0.15%,11.1%,-43.8%,-24.2%,17.5%
COc1ccc(S(=O)(=O)N/N=C/C(=O)OCOC(=O)C(C)(C)C)cc1,1.55%,-11.8%,-5.1%,8.55%,-25.9%,19.1%
O=[N+]([O-])c1cc(C(F)(F)F)ccc1Oc1cccc(C(F)(F)F)c1,-13.4%,2%,5.6%,-64.8%,42.6%,16.9%
CCN1C(=O)/C(=C\c2ccccc2)N=C1C,2.45%,-7.35%,5.55%,-58%,-12.8%,-42%
OCC1OC(n2nc(-c3ccccc3)nc2-c2cnccn2)C(O)C(O)C1O (stereo not drawn),-37.4%,-35.8%,-31.4%,3.65%,-46.1%,-43.5%
CC(C)C(NC(=O)OC(C)(C)C)C(=O)N1CCCC1C(=O)O (stereo not drawn) (Boc-Val-Pro-OH; configuration not given here),11.8%,-1.5%,18%,3.3%,2.3%,5.65%
Oc1cccc2nc3ccccc3cc12,4.3%,1.15%,16.2%,-10%,3%,9.6%
C[n+]1nc([O-])oc1-c1ccccc1,4.5%,3.05%,11.4%,-3.65%,-4.6%,6.3%
CSC(=S)S(=O)(=O)C12CC3CC(CC(C3)C1)C2,90.5% (active),93.2% (active),89.5% (active),90% (active),86.5% (active),92.6% (active)
CCCCOCCC1CCNCC1,-46%,-44.1%,-51.5%,10.8%,-48%,-24%
CCN(CC)C1Oc2cc3c(cc2C(c2cccc(OC)c2O)C1C)OCO3 (stereo not drawn),21.1%,-0.15%,22.8%,21.7%,15.2%,-1.4%
CCN(CC)CCC1CC/C(=C\c2ccc(OC)cc2)C1=O (stereo not drawn),18.3%,-4.35%,27.9%,21.1%,-2.45%,21.9%
Cc1ccc(NC(=O)COc2ccc(Cl)cc2)c(C)c1,2.9%,11%,12.8%,9.45%,16.2%,0.75%
N#CC(CC(=O)c1ccccc1)c1ccc(Cl)cc1 (stereo not drawn),1%,4.45%,-6.7%,-79.2%,41.4%,-13.7%
O=C(Nc1ccc(Cl)cc1)c1cccnc1,10.1%,-10.7%,32.8%,-8.5%,34.4%,15.6%
CCCCCCCCCC(=O)OCC1OC(n2cc(F)c(=O)[nH]c2=O)C(NC(=O)OCc2ccccc2)C(OC(=O)CCCCCCCCC)C1O (stereo not drawn),-5.9%,-10.2%,-11.8%,6.9%,-0.35%,-21%
O=C1C2CSCN2C(=O)C2CSCN12 (stereo not drawn),5%,4.45%,5.7%,12.1%,8.8%,4.5%
COC1C2C[C@@H](O)CCC2C(C(=O)OCCl)C[C@H]1O (stereo partly drawn),-12.4%,-6.9%,-11%,-27.2%,-10.6%,-30.2%
O=C1CC2CC1C1CC(Br)C(Br)C21 (stereo not drawn),-2.9%,-17.3%,-8.8%,-4.85%,-15.7%,-1.1%
